In the supplement of paper PMC10849652:
Of roughly 8,800 targets only a part is listed; those with a hit were picked by preference. About 0.5% of all pairs of compound and target were hits. Unmarked numbers belong to inactive results.

compound: COc1cc2nc(-c3cc(F)ccc3O)nc(N[C@@H]3CNC[C@H]3C(C)(C)O)c2cc1OC; assay: log2 fold change, soluble protein after heating vs DMSO (PISA); higher = thermal stabilisation; K562 lysate, 10 uM; active = over 0.2 and 3.5 SD of the protein, either way, in both replicates (recomputed)
How it was run: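 Dounce homogenisation of K562 pellets in PBS pH 7.4 with 1 mM MgCl2 produced a crude extract, used at 1 mg/mL protein. Exposure to 10 μM compound lasted 30 min, and aliquots were then heated for 3 min across 48°C-58°C, pooled and brought to 0.5% NP-40 at 4°C. The supernatant after 21,000xg for 90 min was quantified by TMTpro 16plex LC-MS/MS with channel sums equalised. Duplicate values are given as log-two fold change in thermal stability relative to solvent controls.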

Sequence of UniProt O75607 (O75607 whole entry, looked up): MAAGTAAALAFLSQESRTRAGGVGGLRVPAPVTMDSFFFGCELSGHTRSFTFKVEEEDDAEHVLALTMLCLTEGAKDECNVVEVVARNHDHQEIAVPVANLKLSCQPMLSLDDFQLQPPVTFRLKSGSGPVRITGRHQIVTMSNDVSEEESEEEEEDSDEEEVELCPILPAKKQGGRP
Sequence of UniProt Q9Y217 (Q9Y217 whole entry, looked up): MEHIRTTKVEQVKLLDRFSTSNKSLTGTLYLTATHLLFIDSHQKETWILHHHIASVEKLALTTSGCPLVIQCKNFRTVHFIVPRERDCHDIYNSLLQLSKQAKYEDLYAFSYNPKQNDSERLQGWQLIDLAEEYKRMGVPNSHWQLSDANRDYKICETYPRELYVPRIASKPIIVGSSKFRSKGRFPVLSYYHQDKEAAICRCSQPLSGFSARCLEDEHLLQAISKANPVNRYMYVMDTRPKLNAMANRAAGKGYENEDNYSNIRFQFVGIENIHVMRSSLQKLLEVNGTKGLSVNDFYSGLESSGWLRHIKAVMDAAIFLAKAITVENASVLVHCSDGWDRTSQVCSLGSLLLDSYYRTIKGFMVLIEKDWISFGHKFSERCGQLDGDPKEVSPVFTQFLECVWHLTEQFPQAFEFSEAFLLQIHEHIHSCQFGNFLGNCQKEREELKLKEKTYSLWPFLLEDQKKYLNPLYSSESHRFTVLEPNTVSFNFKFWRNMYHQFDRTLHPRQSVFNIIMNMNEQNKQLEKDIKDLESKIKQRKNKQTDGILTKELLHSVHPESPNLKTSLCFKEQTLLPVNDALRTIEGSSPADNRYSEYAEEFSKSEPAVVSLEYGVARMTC
Sequence of UniProt Q9BPX3 (Q9BPX3 whole entry, looked up): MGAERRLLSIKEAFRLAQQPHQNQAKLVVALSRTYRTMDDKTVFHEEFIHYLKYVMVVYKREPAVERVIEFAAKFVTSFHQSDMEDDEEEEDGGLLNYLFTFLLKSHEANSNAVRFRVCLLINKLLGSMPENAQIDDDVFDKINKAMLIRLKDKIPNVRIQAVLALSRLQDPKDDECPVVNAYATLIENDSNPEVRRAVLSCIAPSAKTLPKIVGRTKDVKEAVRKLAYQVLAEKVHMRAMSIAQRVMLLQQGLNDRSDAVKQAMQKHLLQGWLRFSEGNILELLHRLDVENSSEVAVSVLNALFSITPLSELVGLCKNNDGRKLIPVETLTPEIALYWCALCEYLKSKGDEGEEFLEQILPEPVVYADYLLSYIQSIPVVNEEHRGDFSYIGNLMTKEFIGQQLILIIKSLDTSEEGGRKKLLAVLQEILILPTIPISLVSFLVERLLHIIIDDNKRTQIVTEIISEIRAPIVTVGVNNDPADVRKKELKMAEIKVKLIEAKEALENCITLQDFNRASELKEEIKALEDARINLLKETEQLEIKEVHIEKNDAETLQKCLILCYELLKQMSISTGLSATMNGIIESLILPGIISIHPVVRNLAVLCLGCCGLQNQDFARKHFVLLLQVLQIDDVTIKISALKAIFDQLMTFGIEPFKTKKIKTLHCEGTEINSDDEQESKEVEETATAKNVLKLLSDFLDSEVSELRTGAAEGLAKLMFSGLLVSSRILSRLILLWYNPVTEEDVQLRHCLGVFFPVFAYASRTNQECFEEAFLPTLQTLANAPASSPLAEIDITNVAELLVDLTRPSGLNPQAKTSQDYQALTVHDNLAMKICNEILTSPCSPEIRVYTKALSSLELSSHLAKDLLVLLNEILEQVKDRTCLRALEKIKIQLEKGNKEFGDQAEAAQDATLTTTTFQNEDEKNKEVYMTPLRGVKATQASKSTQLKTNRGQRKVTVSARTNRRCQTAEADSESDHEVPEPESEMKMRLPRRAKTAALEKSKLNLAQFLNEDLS
Sequence of UniProt Q8WUM0 (Q8WUM0 whole entry, looked up): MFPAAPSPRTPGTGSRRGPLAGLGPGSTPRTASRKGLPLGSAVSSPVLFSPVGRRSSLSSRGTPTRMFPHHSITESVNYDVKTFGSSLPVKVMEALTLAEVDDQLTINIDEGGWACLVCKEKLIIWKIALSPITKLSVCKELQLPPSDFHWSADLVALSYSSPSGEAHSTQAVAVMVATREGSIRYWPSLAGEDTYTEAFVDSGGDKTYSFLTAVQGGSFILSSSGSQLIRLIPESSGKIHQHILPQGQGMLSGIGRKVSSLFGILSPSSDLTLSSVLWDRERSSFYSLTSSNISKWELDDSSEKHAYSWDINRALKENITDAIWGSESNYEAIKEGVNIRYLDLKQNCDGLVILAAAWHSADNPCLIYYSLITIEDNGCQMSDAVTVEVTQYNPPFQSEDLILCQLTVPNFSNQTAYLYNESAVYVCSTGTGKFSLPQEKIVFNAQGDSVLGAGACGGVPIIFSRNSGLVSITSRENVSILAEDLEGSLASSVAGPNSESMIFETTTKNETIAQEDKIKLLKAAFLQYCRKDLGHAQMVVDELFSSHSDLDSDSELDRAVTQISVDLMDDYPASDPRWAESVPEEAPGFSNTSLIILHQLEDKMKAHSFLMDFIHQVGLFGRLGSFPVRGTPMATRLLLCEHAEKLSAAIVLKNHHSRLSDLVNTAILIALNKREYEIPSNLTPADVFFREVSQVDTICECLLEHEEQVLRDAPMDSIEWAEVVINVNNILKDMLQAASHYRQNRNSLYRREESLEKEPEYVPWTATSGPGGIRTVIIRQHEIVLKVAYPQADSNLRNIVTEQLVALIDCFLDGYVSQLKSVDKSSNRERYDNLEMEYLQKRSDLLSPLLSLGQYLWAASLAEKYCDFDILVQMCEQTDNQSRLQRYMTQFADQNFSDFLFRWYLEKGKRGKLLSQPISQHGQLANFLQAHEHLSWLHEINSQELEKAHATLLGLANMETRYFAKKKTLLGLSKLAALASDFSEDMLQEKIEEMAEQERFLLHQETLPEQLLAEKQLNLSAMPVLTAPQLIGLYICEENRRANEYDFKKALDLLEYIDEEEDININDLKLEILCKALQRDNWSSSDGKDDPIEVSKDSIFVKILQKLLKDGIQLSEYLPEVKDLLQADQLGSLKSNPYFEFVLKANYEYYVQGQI
Sequence of UniProt P52948 (P52948 whole entry, looked up): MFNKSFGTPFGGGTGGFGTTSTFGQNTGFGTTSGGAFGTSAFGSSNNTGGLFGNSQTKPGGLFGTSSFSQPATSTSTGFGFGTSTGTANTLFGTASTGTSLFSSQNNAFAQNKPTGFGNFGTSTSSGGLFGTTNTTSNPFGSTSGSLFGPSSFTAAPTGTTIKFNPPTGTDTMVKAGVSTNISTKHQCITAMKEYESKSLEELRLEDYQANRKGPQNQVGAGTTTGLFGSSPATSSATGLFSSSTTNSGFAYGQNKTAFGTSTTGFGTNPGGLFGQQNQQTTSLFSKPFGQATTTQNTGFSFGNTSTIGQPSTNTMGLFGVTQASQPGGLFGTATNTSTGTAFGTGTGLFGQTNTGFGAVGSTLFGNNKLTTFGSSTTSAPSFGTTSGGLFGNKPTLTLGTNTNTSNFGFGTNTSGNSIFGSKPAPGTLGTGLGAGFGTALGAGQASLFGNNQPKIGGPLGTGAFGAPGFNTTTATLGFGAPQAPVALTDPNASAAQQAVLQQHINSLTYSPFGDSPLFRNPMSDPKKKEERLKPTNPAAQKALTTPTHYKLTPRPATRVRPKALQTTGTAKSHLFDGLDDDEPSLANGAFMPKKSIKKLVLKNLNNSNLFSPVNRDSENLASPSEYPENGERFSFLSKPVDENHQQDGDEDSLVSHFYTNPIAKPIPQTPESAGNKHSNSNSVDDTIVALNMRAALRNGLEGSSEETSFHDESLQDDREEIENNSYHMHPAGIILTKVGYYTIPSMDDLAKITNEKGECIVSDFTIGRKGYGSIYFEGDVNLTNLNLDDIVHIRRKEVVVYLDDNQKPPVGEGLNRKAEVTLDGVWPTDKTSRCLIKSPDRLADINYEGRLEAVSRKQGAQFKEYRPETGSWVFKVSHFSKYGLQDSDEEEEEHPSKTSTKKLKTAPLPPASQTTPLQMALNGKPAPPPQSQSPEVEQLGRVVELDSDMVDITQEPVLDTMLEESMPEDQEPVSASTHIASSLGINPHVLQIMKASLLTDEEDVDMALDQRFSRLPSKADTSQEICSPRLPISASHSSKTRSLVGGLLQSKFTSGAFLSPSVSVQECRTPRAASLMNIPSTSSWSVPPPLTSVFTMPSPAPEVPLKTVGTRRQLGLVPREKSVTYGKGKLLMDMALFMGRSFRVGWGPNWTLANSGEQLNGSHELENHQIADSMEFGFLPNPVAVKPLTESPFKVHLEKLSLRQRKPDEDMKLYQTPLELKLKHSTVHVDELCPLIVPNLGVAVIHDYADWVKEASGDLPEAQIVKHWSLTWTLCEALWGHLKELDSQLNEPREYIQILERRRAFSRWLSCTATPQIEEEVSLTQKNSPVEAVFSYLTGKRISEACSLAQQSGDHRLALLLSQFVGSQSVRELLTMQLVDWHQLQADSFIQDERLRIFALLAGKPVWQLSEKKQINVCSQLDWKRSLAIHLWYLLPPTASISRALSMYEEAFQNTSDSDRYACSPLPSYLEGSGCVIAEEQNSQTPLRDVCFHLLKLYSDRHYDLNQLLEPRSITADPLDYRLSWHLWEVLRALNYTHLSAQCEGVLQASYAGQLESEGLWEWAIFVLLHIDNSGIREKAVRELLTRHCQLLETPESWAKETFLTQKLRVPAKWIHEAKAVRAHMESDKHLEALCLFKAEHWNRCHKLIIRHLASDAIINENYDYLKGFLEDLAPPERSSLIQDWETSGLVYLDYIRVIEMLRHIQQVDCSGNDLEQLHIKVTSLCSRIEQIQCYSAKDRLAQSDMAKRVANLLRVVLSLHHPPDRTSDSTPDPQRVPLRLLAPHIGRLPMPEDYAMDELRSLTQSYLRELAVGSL
Sequence of UniProt Q15843 (Q15843 whole entry, looked up): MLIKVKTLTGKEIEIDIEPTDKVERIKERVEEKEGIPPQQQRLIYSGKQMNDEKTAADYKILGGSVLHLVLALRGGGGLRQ
Sequence of UniProt Q9BRA0 (Q9BRA0 whole entry, looked up): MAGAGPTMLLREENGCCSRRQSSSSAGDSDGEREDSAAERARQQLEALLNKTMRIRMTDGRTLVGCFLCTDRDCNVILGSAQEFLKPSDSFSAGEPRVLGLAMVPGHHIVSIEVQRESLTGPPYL

Target | log2 fold change
NUMBL (UniProt Q9Y6R0) | 0.044
OPA1 isoform 2 (UniProt O60313) | -0.041
MTHFD1L (UniProt B7ZM99) | 0.009
PARD3 (UniProt Q8TEW0) | 0.438 (active)
NACC1 (UniProt Q96RE7) | -0.012
NEDD8 (UniProt Q15843) | -0.03
PANK4 (UniProt Q9NVE7) | 0.013
NAA35 (UniProt Q5VZE5) | -0.006
OGFR (UniProt Q9NZT2) | -0.003
MTMR6 (UniProt Q9Y217) | 0.004
OTC (UniProt P00480) | -0.023
NELFCD (UniProt Q8IXH7) | -0.006
NFATC2IP (UniProt Q8NCF5) | -0.001
NUDT4 isoform 2 (UniProt Q9NZJ9) | 0.003
NADK2 (UniProt Q4G0N4) | -0.004
NUP98 (UniProt P52948) | 0.017
NR3C1 isoform 3 (UniProt P04150) | -0.001
PAXBP1 (UniProt Q9Y5B6) | -0.003

Target | log2 fold change
NCAPD3 (UniProt P42695) | 0
NPLOC4 isoform 2 (UniProt Q8TAT6) | -0.007
N4BP2 (UniProt Q86UW6) | 0
NCAPD2 (UniProt Q15021) | -0.005
NCAPG (UniProt Q9BPX3) | -0.01
NOSTRIN (UniProt Q8IVI9) | 0
NUP160 (UniProt Q12769) | 0.004
MT-CYB (UniProt P00156) | 0.062
PARG (UniProt Q86W56) | 0.01
OSGEP (UniProt Q9NPF4) | 0.007
ORC3 isoform 2 (UniProt Q9UBD5) | -0.009
MTHFD1, A0A384N5Y3 | -0.012
NAA38 isoform 2 (UniProt Q9BRA0) | 0.022
NPTN (UniProt Q9Y639) | 0.042
NUP133 (UniProt Q8WUM0) | 0.011
MSI2 (UniProt Q96DH6) | -0.012
PAN2 isoform 2 (UniProt Q504Q3) | -0.043
NPM3 (UniProt O75607) | 0.023
